Consider eight compounds from PubChem BioAssay (NCI).

Among the test systems are NCI-H23 lung; NCI-H226 lung; NCI-H322M lung; HOP-62 NSCLC; NCI-H460 lung; HOP-92 NSCLC; NCI-H522 lung; A549/ATCC NSCLC; COLO 205 colon; DU-145 prostate; K-562 leukemia; MALME-3M melanoma; MDA-MB-231 breast; RXF 393 renal; SF-268 CNS; SF-295 CNS; SF-539 CNS; UACC-257 melanoma; M14 melanoma; 786-0 renal.
Holding throughout (assay): NCI-60 one-dose screen, 48 h (100 = growth as untreated, 0 = no growth, -100 = all killed)
What all share (conditions): 10 µM unless noted

SMILES strings stand for the structures. Compounds without any hit were thinned out: in the full panel of roughly 83,000, 20% have a hit.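 Interpretation: 100, growth as untreated; towards 0, rising growth inhibition; 0, no net growth; 0 to -100, cell death. Compounds scoring below 10 were considered active.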 Unmarked numbers belong to inactive results. Active and inactive are the calls of the source.

Consider `CO[C@@H]1[C@H](N(C)C(=O)c2ccccc2)C[C@@H]2O[C@]1(C)n1c3ccccc3c3c4c(c5c6ccccc6n2c5c31)C(=O)NC4=O`, for which the growth is 44.2% in the test on NCI-H23 lung; 29% in the test with NCI-H226 lung; 38.9% in the test on NCI-H322M lung; 28.5% in the test with HOP-62 NSCLC; 48.2% with NCI-H460 lung; 4.48% (active) with HOP-92 NSCLC. For the same compound, the growth in the test with NCI-H522 lung was 21.2%; with A549/ATCC NSCLC, 27.3%; with COLO 205 colon it was 2.3% (active); in the test on DU-145 prostate it was 50.1%; in the test on K-562 leukemia it was 52.4%; with MALME-3M melanoma it was 38.5%. Moreover, the growth in the test with MDA-MB-231 breast was 41.7%; in the test with RXF 393 renal, -37.8% (active); in the test on SF-268 CNS it was 48.2%; in the test with SF-295 CNS, 42.5%; in the test with SF-539 CNS, 13.6%; with UACC-257 melanoma, 61.5%. For the same compound, the growth in the test with M14 melanoma was 37.1%.

In the case of `COc1cc(NCCCN(CC(C)C)CC(C)C)c2ncccc2c1`, the growth in the test with NCI-H23 lung was 72.9%; in the test with NCI-H226 lung, 97.8%; with NCI-H322M lung, 108%; in the test with HOP-62 NSCLC, 87.6%; with NCI-H460 lung, 95.2%; with HOP-92 NSCLC, 84.2%. Moreover, the growth with NCI-H522 lung is 73.2%; in the test on 786-0 renal, 90.7%; with DU-145 prostate, 106%; with K-562 leukemia, 110%; in the test with MALME-3M melanoma, 102%; with MDA-MB-231 breast, 88.7%. Further, the growth was 89.5% with SF-268 CNS; 89.4% in the test with SF-295 CNS; 102% in the test with SF-539 CNS; 90.9% in the test with UACC-257 melanoma; 91.4% in the test on M14 melanoma.

As to `COc1ccc(C(=O)c2cc3c(N)c(C(=O)Nc4cccc(OC)c4)sc3nc2C)cc1`, the growth is 33.8% in the test on NCI-H23 lung; 68% with NCI-H226 lung; 58.7% in the test on NCI-H322M lung; 41.5% in the test on HOP-62 NSCLC; 7.07% (active) in the test on NCI-H460 lung; 85.3% in the test on HOP-92 NSCLC. Also, the growth was -16% (active) in the test with NCI-H522 lung; 50.7% with 786-0 renal; -3.22% (active) in the test on COLO 205 colon; 16.2% in the test on DU-145 prostate; 8.3% (active) in the test with K-562 leukemia; 55.6% in the test with MALME-3M melanoma. The growth with MDA-MB-231 breast is 15.5%; with SF-268 CNS, 39%; with SF-295 CNS, 24.2%; with SF-539 CNS, -16.3% (active); with UACC-257 melanoma, 71.3%; in the test on M14 melanoma it was 13.1%.

Turning to `CS(=O)(=O)OCCN(CCOS(C)(=O)=O)c1ccc(/C=N/Nc2ccc([N+](=O)[O-])cc2[N+](=O)[O-])cc1`, the growth in the test on NCI-H23 lung was 73.6%; with NCI-H226 lung, 81.4%; in the test on NCI-H322M lung, 94.5%; in the test on HOP-62 NSCLC it was 92.8%; in the test on NCI-H460 lung, 37.5%; in the test on HOP-92 NSCLC, 71.8%. Further, the growth in the test with NCI-H522 lung was 91.5%; in the test with 786-0 renal, 101%; in the test with COLO 205 colon, 90%; in the test on DU-145 prostate, 99.7%; in the test with K-562 leukemia it was 102%; with MALME-3M melanoma, 86.8%. Besides, the growth is 71.6% with MDA-MB-231 breast; 102% in the test on RXF 393 renal; 94.1% in the test with SF-268 CNS; 79.2% with SF-295 CNS; 80.5% with SF-539 CNS; 96.9% in the test with UACC-257 melanoma. Also, the growth with M14 melanoma is 99.3%.

For `Cc1c(C(=O)NO)sc2ncnc(Nc3ccc(NC(=S)Nc4ccccc4)cc3)c12`, the growth is 96.5% in the test on NCI-H23 lung; 104% in the test with NCI-H226 lung; 107% with NCI-H322M lung; 101% in the test with HOP-62 NSCLC; 102% in the test with NCI-H460 lung; 92.1% in the test on NCI-H522 lung. Besides, the growth was 101% with A549/ATCC NSCLC; 99.1% in the test with 786-0 renal; 113% in the test on COLO 205 colon; 107% in the test with DU-145 prostate; 103% with K-562 leukemia; 99.5% in the test with MALME-3M melanoma. In addition, the growth is 95% with MDA-MB-231 breast; 104% with RXF 393 renal; 98.2% with SF-268 CNS; 98.3% in the test with SF-295 CNS; 100% in the test with SF-539 CNS; 99.4% with UACC-257 melanoma. For the same compound, in the test on M14 melanoma, the growth was 104%.

Consider `COc1ccc(C(=O)c2cc(C)c(OC)c(C)c2)c(OC)c1O`, for which the growth with NCI-H23 lung is 31.7%; in the test with NCI-H226 lung, 7.47% (active); with NCI-H322M lung it was 45.8%; in the test on HOP-62 NSCLC, 12.9%; in the test on NCI-H460 lung, 2.04% (active); with HOP-92 NSCLC, -0.0707% (active). Also, the growth with NCI-H522 lung is -9.43% (active); with 786-0 renal, 15.2%; in the test on COLO 205 colon, 66.8%; with DU-145 prostate, -5.78% (active); with K-562 leukemia, 8.52% (active); with MALME-3M melanoma, 54.8%. Further, the growth with MDA-MB-231 breast is 16.8%; in the test with RXF 393 renal, 35.4%; with SF-268 CNS, 31.5%; with SF-295 CNS it was 25.2%; in the test with SF-539 CNS, -10.8% (active); in the test with UACC-257 melanoma, 50.6%. Also, the growth with M14 melanoma was -1.65% (active).

Consider `O=C(Nc1cccc(C2=NCCN2)c1)c1ccc(OCCCOc2ccc(C(=O)Nc3cccc(C4=NCCN4)c3)cc2)cc1`, for which the growth in the test on NCI-H23 lung was 1.27% (active); with NCI-H226 lung, 52.8%; in the test with NCI-H322M lung, -0.261% (active); with HOP-62 NSCLC it was 57.4%; in the test on NCI-H460 lung it was 6.54% (active); in the test on HOP-92 NSCLC, 18.8%. Further, the growth in the test on NCI-H522 lung was -18.6% (active); in the test with 786-0 renal, 58.1%; with COLO 205 colon, -18.7% (active); in the test with DU-145 prostate, 9.35% (active); with K-562 leukemia, 27.2%; in the test on MALME-3M melanoma it was -82% (active). In addition, the growth was -10.5% (active) in the test with MDA-MB-231 breast; -19.9% (active) with RXF 393 renal; 25.9% in the test on SF-268 CNS; 52.1% in the test with SF-295 CNS; -43.7% (active) with SF-539 CNS; -11% (active) with UACC-257 melanoma. Further, the growth in the test on M14 melanoma was 30.4%.

On to `COc1ccc(C(O)c2cc3c(N)c(C(=O)Nc4cccc(Br)c4C)sc3nc2C)cc1` (stereo not drawn), for which the growth in the test on NCI-H23 lung is 32.1%; in the test on NCI-H226 lung it was 56.9%; with NCI-H322M lung, 46.1%; in the test on HOP-62 NSCLC it was 36.5%; in the test with NCI-H460 lung, -2.32% (active); in the test on HOP-92 NSCLC, 61.5%. Also, the growth was -32.7% (active) in the test on NCI-H522 lung; 37.6% in the test with 786-0 renal; -7.14% (active) in the test on COLO 205 colon; 9.81% (active) in the test with DU-145 prostate; 5.92% (active) in the test with K-562 leukemia; 47.3% with MALME-3M melanoma. The growth in the test on MDA-MB-231 breast is 5.97% (active); in the test with SF-268 CNS, 30.1%; in the test on SF-295 CNS, 18.5%; in the test on SF-539 CNS, -3.14% (active); with UACC-257 melanoma, 47.8%; in the test with M14 melanoma it was 18.9%.
